Reference: PubChem BioAssay AID1159580 (chemical genetic matrix, 2015)
Several values for one entry are separate records, joined by “and”; a condition that tells them apart may be missing. Equal values may be shown once. About 2,000 (36%) of roughly 5,500 compounds were called active. Roughly 18% stayed inconclusive and do not appear here. No stated cut-off is given here; in the data, active means normalized growth mostly below about 0.91 (no sharp cut-off); inconclusive means no clear call, values can overlap the other calls; inactive means mostly above about 0.92. The list shows a part of the results.

Experiment: chemical genetic growth profiling, strain panel (AID 1159580);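 further: tested at 20 µM; growth read once vehicle control cultures reached saturation at 30 °C; 1 = growth at the plate median or of vehicle wells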
Details: growth OD

Measured: normalized growth

CC(=O)Nc1ccc(S(=O)(=O)Nc2ccc([N+](=O)[O-])cc2)cc1
inactive: S. cerevisiae deletion strains, locus YAL013W, strain DEP1, stronger effect = lower value 1.01 | S. cerevisiae deletion strains, locus YBR021W, strain FUR4, stronger effect = lower value 0.97 | S. cerevisiae deletion strains, locus YBR229C, strain ROT2, stronger effect = lower value 1.01 | S. cerevisiae deletion strains, locus YCL029C, strain bik1, stronger effect = lower value 1.01 | S. cerevisiae deletion strains, locus YDL035C, strain GPR1, stronger effect = lower value 1.01 | S. cerevisiae deletion strains, locus YDL074C, strain BRE1, stronger effect = lower value 0.986 | S. cerevisiae deletion strains, locus YDL101C, strain DUN1, stronger effect = lower value 1 | S. cerevisiae deletion strains, locus YDL134C, strain PPH21, stronger effect = lower value 1 | S. cerevisiae deletion strains, locus YDL185W, strain tfp1, stronger effect = lower value 0.999 | S. cerevisiae deletion strains, locus YDL192W, strain arf1, stronger effect = lower value 1.01 | S. cerevisiae deletion strains, locus YDR101C, strain arx1, stronger effect = lower value 0.99 | S. cerevisiae deletion strains, locus YDR150W, strain NUM1, stronger effect = lower value 1.02 | S. cerevisiae deletion strains, locus YDR162C, strain NBP2, stronger effect = lower value 1.01 | S. cerevisiae deletion strains, locus YDR318W, strain mcm21, stronger effect = lower value 0.991 | S. cerevisiae deletion strains, locus YDR388W, stronger effect = lower value 0.999 | S. cerevisiae deletion strains, locus YDR502C, strain sam2, stronger effect = lower value 1 | S. cerevisiae deletion strains, locus YEL061C, strain CIN8, stronger effect = lower value 1.01 | S. cerevisiae deletion strains, locus YER110C, stronger effect = lower value 0.997 | S. cerevisiae deletion strains, locus YER155C, strain BEM2, stronger effect = lower value 1 | S. cerevisiae deletion strains, locus YER167W, strain BCK2, stronger effect = lower value 1.01 | S. cerevisiae deletion strains, locus YGL078C, strain dbp3, stronger effect = lower value 1 | S. cerevisiae deletion strains, locus YGL086W, strain mad1, stronger effect = lower value 1 | S. cerevisiae deletion strains, locus YGL248W, strain PDE1, stronger effect = lower value 1 | S. cerevisiae deletion strains, locus YGR078C, strain PAC10, stronger effect = lower value 0.995 | S. cerevisiae deletion strains, locus YGR135W, strain pre9, stronger effect = lower value 0.996 | S. cerevisiae deletion strains, locus YGR229C, strain SMI1, stronger effect = lower value 1.01 | S. cerevisiae deletion strains, locus YGR252W, strain gcn5, stronger effect = lower value 0.955 | S. cerevisiae deletion strains, locus YHR030C, strain SLT2, stronger effect = lower value 1.01 and 1 | S. cerevisiae deletion strains, locus YHR079C, strain IRE1 (second series), stronger effect = lower value 0.997 | S. cerevisiae deletion strains, locus YHR079C, strain IRE1, stronger effect = lower value 0.984 | S. cerevisiae deletion strains, locus YHR094C, strain hxt1, stronger effect = lower value 1 | S. cerevisiae deletion strains, locus YHR129C, strain ARP1, stronger effect = lower value 1 | S. cerevisiae deletion strains, locus YHR200W, strain rpn10, stronger effect = lower value 0.992 | S. cerevisiae deletion strains, locus YIL066C, strain RNR3, stronger effect = lower value 1.02 | S. cerevisiae deletion strains, locus YIL073C, strain SPO22, stronger effect = lower value 1.05 | S. cerevisiae deletion strains, locus YIL125W, strain kgd1, stronger effect = lower value 0.996 | S. cerevisiae deletion strains, locus YIR030C, strain dcg1, stronger effect = lower value 1.01 | S. cerevisiae deletion strains, locus YJL095W, strain BCK1, stronger effect = lower value 0.994 and 0.998 | S. cerevisiae deletion strains, locus YJL134W, strain LCB3, stronger effect = lower value 1.01 | S. cerevisiae deletion strains, locus YJL168C, strain set2, stronger effect = lower value 0.989 | S. cerevisiae deletion strains, locus YJL187C, strain SWE1 (second series), stronger effect = lower value 1.01 | S. cerevisiae deletion strains, locus YJR043C, strain POL32, stronger effect = lower value 0.995 | S. cerevisiae deletion strains, locus YJR066W, strain TOR1, stronger effect = lower value 0.93 | S. cerevisiae deletion strains, locus YJR075W, strain HOC1, stronger effect = lower value 1.01 | S. cerevisiae deletion strains, locus YKL009W, strain mrt4, stronger effect = lower value 1.09 | S. cerevisiae deletion strains, locus YKL068W, stronger effect = lower value 1 | S. cerevisiae deletion strains, locus YKL085W, strain MDH1 (second series), stronger effect = lower value 1.01 | S. cerevisiae deletion strains, locus YKL085W, strain MDH1, stronger effect = lower value 1.01 | S. cerevisiae deletion strains, locus YKL190W, strain CNB1, stronger effect = lower value 1.01 | S. cerevisiae deletion strains, locus YKR001C, strain vps1, stronger effect = lower value 1.01 | S. cerevisiae deletion strains, locus YLR039C, strain RIC1, stronger effect = lower value 1.04 | S. cerevisiae deletion strains, locus YLR058C, strain SHM2, stronger effect = lower value 1.01 | S. cerevisiae deletion strains, locus YLR102C, strain apc9, stronger effect = lower value 0.994 | S. cerevisiae deletion strains, locus YLR113W, strain HOG1, stronger effect = lower value 0.969 | S. cerevisiae deletion strains, locus YLR262C, strain YPT6, stronger effect = lower value 1.04 | S. cerevisiae deletion strains, locus YLR268W, strain sec22, stronger effect = lower value 0.993 | S. cerevisiae deletion strains, locus YLR330W, strain CHS5, stronger effect = lower value 1.01 | S. cerevisiae deletion strains, locus YLR342W, strain FKS1 (second series), stronger effect = lower value 0.995 | S. cerevisiae deletion strains, locus YLR371W, strain rom2, stronger effect = lower value 0.994 | S. cerevisiae deletion strains, locus YLR418C, strain cdc73, stronger effect = lower value 0.949 | S. cerevisiae deletion strains, locus YML016C, strain PPZ1, stronger effect = lower value 1.01 | S. cerevisiae deletion strains, locus YML032C, strain rad52, stronger effect = lower value 0.987 | S. cerevisiae deletion strains, locus YML124C, strain tub3, stronger effect = lower value 1 | S. cerevisiae deletion strains, locus YMR078C, strain ctf18, stronger effect = lower value 0.993 | S. cerevisiae deletion strains, locus YMR223W, strain ubp8, stronger effect = lower value 1 | S. cerevisiae deletion strains, locus YMR263W, strain SAP30, stronger effect = lower value 1.01 | S. cerevisiae deletion strains, locus YMR307W, strain GAS1, stronger effect = lower value 0.989 | S. cerevisiae deletion strains, locus YNL067W, strain RPL9B, stronger effect = lower value 1.01 | S. cerevisiae deletion strains, locus YNL128W, strain TEP1, stronger effect = lower value 1.01 | S. cerevisiae deletion strains, locus YNL153C, strain GIM3, stronger effect = lower value 0.995 | S. cerevisiae deletion strains, locus YNL183C, strain NPR1, stronger effect = lower value 0.941 | S. cerevisiae deletion strains, locus YNL233W, strain BNI4, stronger effect = lower value 1 | S. cerevisiae deletion strains, locus YNL250W, strain rad50, stronger effect = lower value 0.996 | S. cerevisiae deletion strains, locus YNL271C, strain bni1, stronger effect = lower value 1 | S. cerevisiae deletion strains, locus YNL298W, strain CLA4, stronger effect = lower value 1 | S. cerevisiae deletion strains, locus YNL307C, strain MCK1, stronger effect = lower value 1 | S. cerevisiae deletion strains, locus YNL322C, strain KRE1, stronger effect = lower value 1 | S. cerevisiae deletion strains, locus YNR052C, strain pop2, stronger effect = lower value 1 | S. cerevisiae deletion strains, locus YOL006C, strain TOP1, stronger effect = lower value 0.975 | S. cerevisiae deletion strains, locus YOL012C, strain htz1 1.05 | S. cerevisiae deletion strains, locus YOL147C, strain pex11, stronger effect = lower value 0.996 | S. cerevisiae deletion strains, locus YOR061W, strain CKA2, stronger effect = lower value 1.01 | S. cerevisiae deletion strains, locus YOR069W, strain VPS5, stronger effect = lower value 1 | S. cerevisiae deletion strains, locus YOR136W, strain idh2, stronger effect = lower value 0.998 | S. cerevisiae deletion strains, locus YOR144C, strain elg1, stronger effect = lower value 0.997 | S. cerevisiae deletion strains, locus YOR184W, strain ser1, stronger effect = lower value 1 | S. cerevisiae deletion strains, locus YOR231W, strain MKK1, stronger effect = lower value 0.989 | S. cerevisiae deletion strains, locus YOR316C, strain cot1, stronger effect = lower value 1 | S. cerevisiae deletion strains, locus YPL055C, strain LGE1, stronger effect = lower value 1.03 | S. cerevisiae deletion strains, locus YPL241C, strain CIN2, stronger effect = lower value 1.01 | S. cerevisiae deletion strains, locus YPL256C, strain CLN2, stronger effect = lower value 0.989 | S. cerevisiae deletion strains, locus YPR119W, strain clb2, stronger effect = lower value 0.998 | S. cerevisiae deletion strains, locus YPR141C, strain kar3, stronger effect = lower value 1 | S. cerevisiae deletion strains, locus YPR163C, strain tif3, stronger effect = lower value 1.01 | S. cerevisiae deletion strains, locus YPR167C, strain met16, stronger effect = lower value 0.992 | S. cerevisiae deletion strains, strain wtn01, stronger effect = lower value 0.988 | S. cerevisiae strains, strain wild type, stronger effect = lower value 1.01
